From PubChem
Only some compounds are listed: those with a hit (about 0.45% of all), similar ones and a draw of the others.
S aureus QS inh = S. aureus quorum sensing inhibitors, primary screen, RNAIII-GFP reporter, flow cytometry | S. aureus RN6390 RNAIII-GFP reporter, AIP-induced, flow cytometry 3 h | inhibition, % at 2 µM | 24,000 compounds, 0.3% hits;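 active = share of bacteria positive for the green fluorescent reporter and its mean brightness both inhibited by 50% or more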;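 also: 0% = AIP-stimulated control and 100% = unstimulated bacteria without AIP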
26S disassembly = inhibitors of ATP-driven 26S proteasome dissociation, primary screen, biochemical, bead-based flow cytometry, GFP-tagged proteasome. anti-FLAG beads, GFP-proteasome disassembly. inhibition of disassembly, % (test concentration not listed). 24,000 compounds, 0.2% hits;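 active = inhibition of disassembly above about 33%, limit read from the data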;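 also: plate controls were ATP control with full disassembly for no effect and ATP-gamma-S intact proteasomes for full effect; higher percent means more bead fluorescence retained so stronger block of disassembly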
Active calls of the source: *.

What do the screens show for `N#Cc1c(NC(=O)COC(=O)C2CC3C=CC2C3)oc(-c2ccccc2)c1-c1ccccc1` (stereo unspecified)?
S aureus QS inh: 90.6*; 26S disassembly: -2.7

Results for COc1ccccc1OCC(=O)Nc1oc(-c2ccccc2)c(-c2ccccc2)c1C#N ?
S aureus QS inh: 1.0

How did COCCn1c(=NC(=O)CSCC(=O)Nc2cc(C)on2)sc2cc(C(=O)OC)ccc21 do in these assays?
S aureus QS inh: -1.7; 26S disassembly: -0.4

Results for Cc1ccc(-c2nc(CS(=O)CC(=O)NCCN3CCCC3)c(C)o2)cc1 (stereo unspecified) ?
S aureus QS inh: -10.5; 26S disassembly: -0.2

How did CC(C)OP(=O)(c1ccc(N(C)C)cc1)C(O)c1ccccc1F (stereo unspecified) do in these assays?
S aureus QS inh: -2.3; 26S disassembly: 1.0

What do the screens show for `Cc1ccc(S(=O)(=O)Nc2cc(C(=O)NCCN3CCCC3)ccc2N2CCCCC2)cc1`?
S aureus QS inh: 3.0; 26S disassembly: 105.2*

How did O=C(O)Cc1ccc(O)c(F)c1 do in these assays?
S aureus QS inh: -3.1

What do the screens show for `COc1cccc(NC(=O)CCS(=O)(=O)c2cccs2)c1`?
S aureus QS inh: -3.0; 26S disassembly: 0.1

What do the screens show for `COC(=O)CN1CCN(C(=O)c2ccc(F)cc2)c2ccccc2C1`?
S aureus QS inh: -4.8; 26S disassembly: -1.3

How did CC(C)CCOP(=O)(c1ccc(N(C)C)cc1)C(O)c1ccccc1F (stereo unspecified) do in these assays?
S aureus QS inh: 82.2*; 26S disassembly: 0.2

How did CC1=C(C(=O)OC2CCCC2)C(c2ccc(C)o2)C2=C(CC(c3cccs3)CC2=O)N1 (stereo unspecified) do in these assays?
S aureus QS inh: 8.1; 26S disassembly: 3.2

Results for Cc1ccc(S(=O)(=O)Nc2cc(C(=O)NCCN(C)C)ccc2N2CCCCC2)cc1 ?
S aureus QS inh: -0.5; 26S disassembly: 0.0

How did CCOC(=O)CSc1nc2ccc(N3CCOCC3)cc2c(=O)n1Cc1ccc2c(c1)OCO2 do in these assays?
S aureus QS inh: 0.5; 26S disassembly: -0.3

How did O=C1CN(Cc2ccccc2)C(=NCc2ccco2)S1 do in these assays?
S aureus QS inh: -0.6; 26S disassembly: 1.2

Results for CCOc1ccc(NC(=O)CN(C)CC(=O)NC2CCCc3ccccc32)cc1OCC (stereo unspecified) ?
S aureus QS inh: 0.0; 26S disassembly: 1.4

How did O=C(NCc1ccccn1)C1CCCN(S(=O)(=O)c2cccc3nsnc23)C1 (stereo unspecified) do in these assays?
S aureus QS inh: -1.8; 26S disassembly: -2.1

What do the screens show for `Cc1oc(-c2ccc(Cl)cc2)nc1CS(=O)CC(=O)NCCN1CCCC1` (stereo unspecified)?
S aureus QS inh: -0.9; 26S disassembly: 154.5*

What do the screens show for `CCC(=O)O[C@@H]1CC(=O)O[C@H](C)CC=CC=C[C@@H](O)[C@H](C)C[C@H](CC=O)[C@H](O[C@H]2O[C@H](C)[C@@H](O[C@H]3C[C@@](C)(O)[C@@H](OC(=O)CC)[C@H](C)O3)[C@H](N(C)C)[C@H]2O)[C@H]1OC`?
S aureus QS inh: 51.2*; 26S disassembly: -0.4

How did CC[C@H]1OC(=O)C[C@@H](O)[C@H](C)[C@@H](O[C@@H]2O[C@H](C)C[C@H](N(C)C)[C@H]2O)[C@@H](CC=O)C[C@@H](C)C(=O)C=C[C@]2(C)O[C@H]2[C@@H]1C do in these assays?
S aureus QS inh: 51.2*; 26S disassembly: -0.1

What do the screens show for `COc1cccc(Oc2cnc(N)nc2-c2ccc(OC)cc2O)c1`?
S aureus QS inh: 61.8*; 26S disassembly: 0.1

How did O=C(NCC(c1cccnc1)N1CCOCC1)c1cccc(Cl)c1 (stereo unspecified) do in these assays?
S aureus QS inh: -2.5; 26S disassembly: -3.2

What do the screens show for `CCOCCCn1c(=S)[nH]c2cc3c(cc2c1=O)OCO3`?
S aureus QS inh: -2.3; 26S disassembly: 0.3

Results for C=C(C)COc1ccc(-c2nc(N)ncc2-c2ccc(OC)cc2)c(O)c1 ?
S aureus QS inh: 14.5; 26S disassembly: -1.3

What do the screens show for `Cc1cccc2nc(Cn3c(=O)n(CCC(=O)NCc4ccco4)c(=O)c4ccccc43)cc(=O)n12`?
S aureus QS inh: -3.6; 26S disassembly: -2.3

How did O=C(NCC(c1cccnc1)N1CCN(c2ccccc2F)CC1)c1cccc(Cl)c1 (stereo unspecified) do in these assays?
S aureus QS inh: 58.9*; 26S disassembly: -3.1
